Rows were chosen to be rich in hits. Some 10% of all compounds tested hit in one or more screens of this group.
Gal4-VP16 FLuc: inhibits Gal4-VP16 luciferase reporter, ROR gamma counter-screen; 310,000 compounds, 3.5% hits; Drosophila S2 Gal4-VP16 UAS-luciferase, luminescence, 20 h; Potency, µM (doses to about 53.6 µM), inactives show top-dose activity, negative = inhibition, most hits filed as inhibitors;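 also: Gal4-VP16 expression switched on by copper sulfate through the metallothionein promoter; % is scaled to controls: 0 for no effect and ±100 for the full control effect; nearly all actives have a fitted effect of over 50% in size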
ELG1 repair inh: blocks ELG1-dependent DNA repair in HEK293T cells; HEK293T ELG1-luciferase reporter, luminescence, 16 h; DNA damage induced by 5-fluorouridine; Potency, µM (series often up to 46.1 µM), for inactives: at the top dose activity change, negative = inhibition, usual class: inhibitors; 330,000 compounds, 2.3% hits; also: % is scaled to controls: 0 for no effect and ±100 for the full control effect; nearly all actives have a fitted effect of over 55% in size
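DMSO vehicle served as the neutral condition. Each well held 2,000 cells given 5-fluorouridine plus compound; after 16 hr at 37 °C/5% CO2, ONE-Glo was added and luciferase measured 30 min later.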
RORgamma inh: inhibitors of mouse ROR gamma transcriptional activity | Drosophila S2 Gal4-RORgamma UAS-luciferase reporter, 20 h | Potency, µM (titrated, usually from 53.6 µM), for inactives: at the highest dose activity change, negative = inhibition, actives largely listed as inhibitors | 310,000 compounds, 5.4% hits; also: % is scaled to controls: 0 for no effect and ±100 for the full control effect; nearly all actives have a fitted effect of over 60% in size
Target sequence (P51450 whole entry, looked up, the tested form may be a part): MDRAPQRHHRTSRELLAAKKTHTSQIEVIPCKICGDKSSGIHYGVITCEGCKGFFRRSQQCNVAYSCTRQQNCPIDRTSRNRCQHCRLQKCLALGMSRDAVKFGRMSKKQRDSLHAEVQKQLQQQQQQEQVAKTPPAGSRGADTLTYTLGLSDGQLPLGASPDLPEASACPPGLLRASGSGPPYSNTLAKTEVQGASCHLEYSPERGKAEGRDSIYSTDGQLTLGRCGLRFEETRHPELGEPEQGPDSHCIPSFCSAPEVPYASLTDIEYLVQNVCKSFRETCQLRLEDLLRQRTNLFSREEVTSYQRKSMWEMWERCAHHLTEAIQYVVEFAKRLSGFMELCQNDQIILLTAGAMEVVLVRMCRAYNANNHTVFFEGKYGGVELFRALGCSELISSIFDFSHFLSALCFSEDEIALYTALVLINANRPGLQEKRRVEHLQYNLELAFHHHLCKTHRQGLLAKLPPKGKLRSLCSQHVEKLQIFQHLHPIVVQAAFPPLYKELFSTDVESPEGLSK
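Drosophila Schneider cells stably carrying a metallothionein-driven Gal4 DBD–ROR gamma fusion and a UAS-Photinus luciferase reporter were exposed to compound for 1 hr, then induced with copper sulfate (700 uM final) for 20 hr at ambient temperature before luminescence reading.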
SW480 rerep: DNA re-replication induction in SW480 cells; Potency, µM (highest dose often 46.1 µM), without a hit: at the top dose re-replication activation, most hits filed as activators; 340,000 compounds, 1.8% hits; SW480 DNA re-replication, Hoechst DNA content imaging, 48 h; also: % of control where 0% means no effect; nearly all actives have a fitted effect of over 55% in size
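Treated cells incubate 48 hr (37 C, 5% CO2), are stained 40 min with Hoechst, and nuclear fluorescence is enumerated; a rise in nuclei with high DNA signal marks re-replication.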
MCF10A rerep: DNA re-replication induction in MCF 10a cells; Potency, µM (top dose mostly 46.1 µM), without a hit: at the top dose activity, positive = re-replication, most hits filed as activators; 350,000 compounds, 2.9% hits; MCF 10A DNA re-replication, Hoechst nuclear intensity, 48 h; also: % of control where 0% means no effect; nearly all actives have a fitted effect of over 50% in size
ELG1 FLuc counter: luciferase inhibition in cell-free luciferin readout for ELG1 hits | Potency, µM (series often up to 46.1 µM), for inactives: at the highest dose activity change, negative = inhibition, most hits filed as inhibitors | shares compounds with ELG1 repair inh | cell-free firefly luciferase luminescence counter-screen, ViewLux | 350 compounds, 3% hits; also: % is scaled to controls: 0 for no effect and ±100 for the full control effect
ELG1-Luc inh: inhibits ELG1-dependent DNA repair in HEK293T cells, confirmed; shares compounds with ELG1 repair inh; HEK293T ELG1-luciferase levels, luminescence; cells co-treated with 5-fluorouridine; Potency, µM (highest dose often 46.1 µM), for the others: at the top dose activity change, negative = inhibition, most hits filed as inhibitors; 670 compounds, 68% hits; also: % is scaled to controls: 0 for no effect and ±100 for the full control effect; nearly all actives have a fitted effect of over 55% in size
ELG1-Luc MMS: confirmation of human ELG1 repair inhibitors, MMS stimulated. shares compounds with ELG1 repair inh. HEK293T luciferase-tagged ELG1 level, MMS stimulated. Potency, µM (titrated, usually from 46.1 µM), inactives show top-dose activity change, negative = inhibition, usual class: inhibitors. 670 compounds, 53% hits. AID 624249; also: % is scaled to controls: 0 for no effect and ±100 for the full control effect; nearly all actives have a fitted effect of over 60% in size
ELG1 5FU viab: confirmation of ELG1 repair inhibitors: viability with 5FU | Potency, µM (series often up to 46.1 µM), inactives show top-dose activity change, negative = viability loss, hits mostly cytotoxic | cell viability with 5-FU, ELG1-dependent repair | 670 tested, under 10 active | shares compounds with ELG1 repair inh;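 also: ELG1-luc HEK293T cells cotreated with 5-fluorouridine at 10 µM final; viability measured 16 h after compound addition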
ELG1 MMS cell: confirmation of ELG1 repair inhibitors: viability with MMS; shares compounds with ELG1 repair inh; Cell viability with MMS, ELG1-dependent DNA repair; Potency, µM (titrated, usually from 46.1 µM), for inactives: top-dose activity change, negative = viability loss, usual class: cytotoxic; 670 compounds, 33% hits; AID 624251;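 also: ELG1-luc HEK293T cells co-treated with 10 µM MMS; viability read 16 h after compound addition; % is scaled to controls: 0 for no effect and ±100 for the full control effect; nearly all actives have a fitted effect of over 60% in size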
Cell viab unstim: counter-screen for ELG1 repair inhibitors: unstimulated cell viability. cell viability counter-screen, unstimulated, luminescence. AID 624252. 900 compounds, 8% hits. Potency, µM (top dose mostly 45.9 µM), without a hit: at the highest dose activity change, negative = loss of viability, usual class: cytotoxic. shares compounds with ELG1 repair inh;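 also: compound exposure lasted 16 hours before reading; % is scaled to controls: 0 for no effect and ±100 for the full control effect; nearly all actives have a fitted effect of over 55% in size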
FLuc enzyme: inhibits purified firefly luciferase, counter-screen for ELG1 hits; AID 624253; Potency, µM (top dose mostly 57.5 µM), for the others: top-dose activity, negative = inhibition, most hits filed as inhibitors; purified firefly luciferase, luminescence counter-screen; 350 compounds, 10% hits; shares compounds with ELG1 repair inh; also: % is scaled to controls: 0 for no effect and ±100 for the full control effect
Starred values were filed as active, the others as inactive; ? = inconclusive; . = no result given. Calls follow the shape of the dose curve; as a rule, active = well fitted curve in the direction sought with a large enough effect; inconclusive = small, poorly fitted or top-dose-only effect, or another doubt; inactive = no such curve, though single readings can be large; an effect the other way counts as inactive or inconclusive. Potency is read from the fitted curve at half-maximal effect.

SMILES	Gal4-VP16 FLuc	ELG1 repair inh	RORgamma inh	SW480 rerep	MCF10A rerep	ELG1-Luc inh	ELG1-Luc MMS	ELG1 5FU viab	ELG1 MMS cell	Cell viab unstim	others
COc1ccc(/C(=N/OC(C)=O)c2nccc3cc(OC)c(OC)cc23)cc1OC	-6%	3.3µM*	17%	-5%	5%	?	2%	?	8%	4%
CO/C1=C\C(C)=C\[C@@H](C)[C@@H](O)[C@H](C)C/C(C)=C/C=C/[C@H](OC)[C@H]([C@@H](C)[C@@H](O)[C@H](C)[C@H]2C[C@@H](O)[C@H](C)[C@@H](C(C)C)O2)OC1=O	.	.	.	.	.	-3%	-19%	-8%	?	?	ELG1 FLuc counter=5%;FLuc enzyme=-1%
OCCNc1c2c(nc3ccccc13)CCCC2	1%	-19%	-3%	-3%	-6%	.	.	.	.	.
C[C@@H]1C[C@H](C)C[C@H](C)[C@@H](O)CC(=O)O[C@H]([C@H]2CCC[C@H]2C(=O)O)C/C=C/C=C(/C#N)[C@H](O)[C@@H](C)C1	?	.	0.028µM*	.	.	0.4µM*	0.79µM*	?	6.3µM*	?	ELG1 FLuc counter=?;FLuc enzyme=5%
O=C(Nc1ccncc1)c1cccn(Cc2ccccc2)c1=O	?	3.3µM*	20%	11%	0%	8%	2.2µM*	2%	2.5µM*	?
CC1O[C@@H](OC2CC[C@@]3(C=O)C4CC[C@]5(C)C(C6=CC(=O)OC6)CC[C@@]5(O)C4CC[C@]3(O)C2)C(O)C(O)C1O (some centres not stated)	-1%	.	15%	.	.	0.32µM*	0.16µM*	?	0.28µM*	0.14µM*	ELG1 FLuc counter=?;FLuc enzyme=-8%
CC(=O)OCC1=C[C@H]2[C@@H]3C(C)(C)[C@]3(OC(=O)Cc3ccccc3)C[C@@H](C)[C@]2(O)[C@@H]2C=C(C)C(=O)[C@@]2(O)C1	?	.	-25%	.	.	.	.	.	.	?
CCC(CO)NC(=O)C1C=C2c3cccc4[nH]cc(c34)CC2N(C)C1 (configuration not stated)	-2%	0%	-3%	-18%	-8%	.	.	.	.	.
C[C@H]1CCC[C@@H](O)CCC/C=C/c2cc(O)cc(O)c2C(=O)O1	-3%	2.8µM*	8%	?	10µM*	4µM*	4µM*	-7%	?	?
CC1(C)CC2CC(C)(CN2S(=O)(=O)c2cccc(C(=O)OCC(=O)NC(N)=O)c2)C1 (configuration not stated)	.	?	.	?	-6%	.	.	.	.	.
CC(C)(C#N)O[C@H]1OC(CO)C(O)C(O)C1O (some centres not stated)	-10%	.	-1%	.	.	.	.	.	.	.
NC1=N[C@H](O)[C@H]2C3O[C@]4(O)O[C@H](C(O)[C@@]2(N1)[C@@H]4O)C3(O)CO (some centres not stated)	5%	.	5%	.	.	.	.	.	.	.
C=CCN1C(=O)NC(=O)/C(=C/c2ccc(OC)c(CSc3ccccn3)c2)C1=O	?	14%	-4%	1%	10%	.	.	.	.	.
CCOC(OCC)P(=O)(O)CCCN	7%	.	12%	.	.	.	.	.	.	.
CC(=O)OC1CCC23C(=O)OC45CCC(C6=CC(=O)OC6)C4(C)CCC2C5CCC3(O)C1 (configuration not stated)	-7%	.	-13%	.	.	1.3µM*	0.63µM*	?	1.3µM*	0.44µM*
BrCCBr	7%	.	0%	.	.	.	.	.	.	.
CC(=O)OC1CC[C@]2(C)C(CCC3C2CC[C@]2(C)C(C4=CC(=O)OC4)C(OC(C)=O)CC32O)C1 (some centres not stated)	-2%	.	?	.	.	1.4µM*	0.89µM*	?	1.3µM*	0.63µM*
COC(=O)C1C(=O)C=C(Nc2ccc(F)cc2F)CC1c1ccccc1 (configuration not stated)	-17%	?	?	-5%	-4%	.	.	.	.	.
CC(C)CC(N)C1(c2ccc(Cl)cc2)CCC1 (configuration not stated)	-6%	.	?	.	.	.	.	.	.	.
COc1cc2c(c(OC)c1OC)-c1ccc(O)c(=O)cc1C(NC(C)=O)CC2 (configuration not stated)	-2%	?	-8%	?	?	.	.	.	.	-5%	ELG1 FLuc counter=22%;FLuc enzyme=1%
CCCCCCCCCCCCCC(=O)O[C@@H]1[C@@H](C)[C@@]2(O)[C@H](C=C(CO)C[C@]3(O)C(=O)C(C)=C[C@@H]23)[C@@H]2C(C)(C)C12OC(C)=O (some centres not stated)	.	.	.	.	.	.	.	.	.	?	ELG1 FLuc counter=79%;FLuc enzyme=?
C[C@@H]1C[C@@H]2[C@H]([C@H]3C=C(COC(=O)c4ccccc4)[C@@H](O)[C@]4(O)[C@@H](O)C(OC(=O)c5ccccc5)=C[C@@]14C3=O)C2(C)C	-19%	.	3%	.	.	.	.	.	.	?	ELG1 FLuc counter=96%;FLuc enzyme=-1%
CN1CC(C(=O)c2ccccc2)C(c2ccccc2)C1 (configuration not stated)	-18%	26%	6%	10%	-10%	.	.	.	.	.
ClC(Br)Br	2%	.	2%	.	.	.	.	.	.	.
CCCC(=O)O[C@@H]1[C@@H](C)[C@@]2(O)[C@@H](C=C(CO)C[C@]3(O)C(=O)C(C)=C[C@@H]23)[C@@H]2C(C)(C)[C@]12OC(=O)CCC	6%	.	1%	.	.	.	.	.	.	?

Source: PubChem
